# Measurements from PubChem BioAssay (NCATS).
# Results filed as inconclusive are left out. Active and inactive are the calls of the source. Unless noted, the call rests on the fitted dose curve; in most records, active means well fitted curve in the direction sought with a large enough effect; inconclusive means small, poorly fitted or top-dose-only effect, or another doubt; inactive means no such curve, though single readings can be large; an effect the other way counts as inactive or inconclusive.
# Assays:
# [1] = Quantitative High-Throughput drug screen in 47 multiple myeloma cell lines against the NCATS MIPE library collection: KMS11_JCRBsus cell viability assay (AID 1919873); further: nearly all actives have a fitted effect of over 50% in size; further: potency means the concentration at half of the fitted maximal effect
# Outline: (§1)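 Readout: median RLU from CellTiter-Glo after 5 min at room temperature. Preceding step was 48 h drug treatment of 500 cells/well at 37 °C, 5% CO2, with DMSO-only and media-only control wells.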
# [2] = Quantitative High-Throughput drug screen in 47 multiple myeloma cell lines against the NCATS MIPE library collection: KMS28BM_JCRB cell viability assay (AID 1919874); further: nearly all actives have a fitted effect of over 35% in size; further: potency means the concentration at half of the fitted maximal effect
# Outline: as §1
# [3] = qHTS drug screen for cell cycle checkpoint inhibitors in PARPi-resistant BRCA-mutant ovarian cancer cell lines. (AID 1963452; calls by dose curve; further: potency means the concentration at half of the fitted maximal effect); settings: PEO1/OlaR viability, CellTiter-Glo luminescence, 96 h; for Z-AUC: stronger effect = lower value
# Outline: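 PEO1, PEO4 and PEO1/OlaR ovarian cancer cells, 600 per well, exposed 96 h at 37C to a dilution series. Viability read by CellTiter-Glo luminescence, normalized to DMSO and empty wells; activity summarized as Z-AUC.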
# [4] = qHTS for identification of novel therapeutic agents for treatment of microphthalmiaassociated transcription factor (MiT) renal cell carcinoma (RCC) (AID 1963991; calls by dose curve; further: potency means the concentration at half of the fitted maximal effect); settings: CellTiter-Glo, 48 h; for z-score: stronger effect = lower value
# Outline: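 Three TFE3-fusion RCC lines (UOK109, UOK124, UOK145), 500 cells/well in complete medium, were treated with MIPE 4.0 compounds for 48 hours at 37 C. Viability was by CellTiter-Glo luminescence, normalized to DMSO (100%) and empty wells (0%); curves fitted over 11 concentrations.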
# [5] = qHTS profiling for inhibitors of Plasmodium falciparum proliferation (AID 504749);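 further: 0% = DMSO vehicle and full inhibition = artemisinin control; nearly all actives have a fitted effect of over 60% in size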; settings: P. falciparum in erythrocytes, SYBR Green DNA, 72 h, at 28.7 µM (top of the series)
# Outline: (§2)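 Fluorescence of SYBR Green-bound parasite DNA, read at 485/535 nm, served as the growth measure. Infected erythrocytes were cultured with compound 72 h; artemisinin (0.29 uM) and DMSO wells defined the normalization range.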
# 3D7 = assay: as above; settings: P. falciparum in erythrocytes, SYBR Green DNA, 72 h; series mostly up to 28.7 µM
# Outline: as §2
# 7G8 = assay: as above; settings: P. falciparum in erythrocytes, SYBR Green DNA, 72 h; series mostly up to 28.7 µM
# Outline: as §2
# AA1029 = assay: as above; settings: P. falciparum in erythrocytes, SYBR Green DNA, 72 h; series mostly up to 28.7 µM
# Outline: as §2
# AS120 = assay: as above; settings: P. falciparum in erythrocytes, SYBR Green DNA, 72 h; series mostly up to 28.7 µM
# Outline: as §2
# ATS189 = assay: as above; settings: P. falciparum in erythrocytes, SYBR Green DNA, 72 h; series mostly up to 28.7 µM
# Outline: as §2
# ATS95 = assay: as above; settings: P. falciparum in erythrocytes, SYBR Green DNA, 72 h; series mostly up to 28.7 µM
# Outline: as §2
# C2A = assay: as above; settings: P. falciparum in erythrocytes, SYBR Green DNA, 72 h; series mostly up to 28.7 µM
# Outline: as §2
# CP185 = assay: as above; settings: P. falciparum in erythrocytes, SYBR Green DNA, 72 h; series mostly up to 28.7 µM
# Outline: as §2
# CP191 = assay: as above; settings: P. falciparum in erythrocytes, SYBR Green DNA, 72 h; series mostly up to 28.7 µM
# Outline: as §2
# CP192 = assay: as above; settings: P. falciparum in erythrocytes, SYBR Green DNA, 72 h; series mostly up to 28.7 µM
# Outline: as §2
# CP194 = assay: as above; settings: P. falciparum in erythrocytes, SYBR Green DNA, 72 h; series mostly up to 28.7 µM
# Outline: as §2
# CP201 = assay: as above; settings: P. falciparum in erythrocytes, SYBR Green DNA, 72 h; series mostly up to 28.7 µM
# Outline: as §2
# CP211 = assay: as above; settings: P. falciparum in erythrocytes, SYBR Green DNA, 72 h; series mostly up to 28.7 µM
# Outline: as §2
# CP215 = assay: as above; settings: P. falciparum in erythrocytes, SYBR Green DNA, 72 h; series mostly up to 28.7 µM
# Outline: as §2
# [6] = measured here: PEO1 parental Z-AUC
# [7] = TFE3-RCC UOK109 viability, measured here: UOK109 Z-AUC
# [8] = TFE3-RCC viability, measured here: UOK124 Z-AUC
# [9] = TFE3-RCC viability, measured here: UOK145 Z-AUC
compound,measurement,setting,value
CCNC(=O)CC1N=C(c2ccc(Cl)cc2)c2cc(OC)ccc2-n2c(C)nnc21 (stereo unspecified),Potency,[1],18700 nM (active)
same,Potency,[2],18700 nM (active)
same,Z-AUC,[3],0.242 (inactive)
same,Z-AUC,[3]; [6],0.653
same,Z-AUC,[3]; measured here: PEO4 Z-AUC,0.806
CCc1c(C(=O)C(N)=O)c2c(OCC(=O)O)cccc2n1Cc1ccccc1,Potency,[1],inactive
same,Potency,[2],inactive
same,Z-AUC,[3],0.107 (inactive)
same,Z-AUC,[3]; [6],0.125
same,Z-AUC,[3]; measured here: PEO4 Z-AUC,0.188
same,z-score,[4]; [7],-0.00568
same,z-score,[4]; [8],0.644
same,z-score,[4]; [9],-1.8
CCOP(=O)(OCC)C(C)NC(=O)N(CCCl)N=O (stereo unspecified),Potency,[1],inactive
same,Potency,[2],inactive
same,Z-AUC,[3],1.21 (inactive)
same,Z-AUC,[3]; [6],0.417
same,Z-AUC,[3]; measured here: PEO4 Z-AUC,0.472
COc1cc([C@@H]2c3cc4c(cc3[C@@H](O)C3COC(=O)C32)OCO4)cc(OC)c1O (stereo partly specified),Potency,[1],9.3 nM (active)
same,Potency,[2],3.3 nM (active)
same,Z-AUC,[3],-0.729 (inactive)
same,Z-AUC,[3]; [6],-0.507
same,Z-AUC,[3]; measured here: PEO4 Z-AUC,-1.03
same,Potency,[4]; TFE3-RCC UOK109 viability,41.8 nM (active)
same,z-score,[4]; [7],-1.65
same,z-score,[4]; [8],-1.93
same,z-score,[4]; [9],-1.12
CCN1CCN(C(=O)Cc2ccc(Nc3ncc(F)c(Nc4ccc(C(=O)Nc5ccccc5Cl)cc4)n3)cc2)CC1,Potency,[1],743 nM (active)
same,Potency,[2],1870 nM (active)
same,Z-AUC,[3],0.278 (inactive)
same,Z-AUC,[3]; [6],-0.415
same,Z-AUC,[3]; measured here: PEO4 Z-AUC,-1.09
COC(=O)[C@@H](N)CCCN=C(N)N[N+](=O)[O-],Potency,[1],inactive
same,Potency,[2],inactive
same,Z-AUC,[3],-0.673 (inactive)
same,Z-AUC,[3]; [6],-0.429
same,Z-AUC,[3]; measured here: PEO4 Z-AUC,-0.589
same,z-score,[4]; [7],0.59
same,z-score,[4]; [8],0.788
same,z-score,[4]; [9],2.13
same,"activity, negative = inhibition",[5]; parasite line A,8.8% (inactive)
same,"activity, negative = inhibition",[5]; parasite line B,10.5% (inactive)
same,Potency,3D7,inactive
same,Potency,7G8,inactive
same,Potency,AA1029,inactive
same,Potency,AS120,inactive
same,Potency,ATS189,inactive
same,Potency,ATS95,inactive
same,Potency,C2A,inactive
same,Potency,CP185,inactive
same,Potency,CP191,inactive
same,Potency,CP192,inactive
same,Potency,CP194,inactive
same,outcome,CP201,inactive
same,Potency,CP211,inactive
same,Potency,CP215,inactive
CN[C@@H]1Cc2cccc3[nH]c(=O)n(c23)C1,Potency,[1],inactive
same,Potency,[2],inactive
same,Z-AUC,[3],1.45 (inactive)
same,Z-AUC,[3]; [6],1.4
same,Z-AUC,[3]; measured here: PEO4 Z-AUC,1.34
CC1=C(O)C(=O)C=C2C1=CC=C1[C@@]2(C)CC[C@@]2(C)[C@@H]3C[C@](C)(C(=O)O)CC[C@]3(C)CC[C@]12C,Potency,[1],935 nM (active)
same,Potency,[2],833 nM (active)
same,Z-AUC,[3],-0.53 (inactive)
same,Z-AUC,[3]; [6],-1.33
same,Z-AUC,[3]; measured here: PEO4 Z-AUC,-0.972
same,Potency,[4]; TFE3-RCC UOK109 viability,2640 nM (active)
same,z-score,[4]; [7],-1.17
same,z-score,[4]; [8],-1.16
same,z-score,[4]; [9],-1.07
CC[C@@]1(O)C(=O)OCc2c1cc1n(c2=O)Cc2cc3ccccc3nc2-1,Potency,[1],418 nM (active)
same,Potency,[2],105 nM (active)
same,Potency,[3],38.9 nM (active)
same,Z-AUC,[3]; [6],-2.44
same,Z-AUC,[3]; measured here: PEO4 Z-AUC,-1.71
same,Potency,[4]; TFE3-RCC UOK109 viability,590 nM (active)
same,z-score,[4]; [7],-1.89
same,z-score,[4]; [8],-3.04
same,z-score,[4]; [9],-3.18
CC(N[C@H]1C[C@H]1c1ccccc1)c1ccc2c(c1)OCCO2 (stereo partly specified),Potency,[1],inactive
same,Potency,[2],inactive
same,z-score,[4]; [7],0.542
same,z-score,[4]; [8],0.0589
same,z-score,[4]; [9],0.597
NC1CC1c1ccccc1 (stereo unspecified),Potency,[1],inactive
same,Potency,[2],inactive
same,z-score,[4]; [7],0.891
same,z-score,[4]; [8],0.509
same,z-score,[4]; [9],0.821
O=c1[nH]c2ccccc2n1C1CCN(Cc2ccc(-c3[nH]c4cc5ncnc5cc4nc3-c3ccccc3)cc2)CC1,Potency,[1],20900 nM (active)
same,Potency,[2],18700 nM (active)
same,Z-AUC,[3],-0.823 (inactive)
same,Z-AUC,[3]; [6],-0.392
same,Z-AUC,[3]; measured here: PEO4 Z-AUC,-0.582
CCN1C[C@]2(OC(=O)c3ccccc3NC(C)=O)CC[C@H](OC)[C@@]34[C@H]5CC6[C@@H](OC)C[C@](O)(C(C[C@@H]23)[C@@H]14)[C@@]5(O)[C@@H]6OC,Potency,[1],inactive
same,Potency,[2],inactive
same,Z-AUC,[3],0.577 (inactive)
same,Z-AUC,[3]; [6],1.09
same,Z-AUC,[3]; measured here: PEO4 Z-AUC,1.24
same,z-score,[4]; [7],0.543
same,z-score,[4]; [8],0.783
same,z-score,[4]; [9],0.781
O=C(O)CNC(=O)c1c(O)c2ccccc2n(Cc2ccccc2)c1=O,Potency,[1],inactive
same,Potency,[2],inactive
same,Z-AUC,[3],-0.292 (inactive)
same,Z-AUC,[3]; [6],0.683
same,Z-AUC,[3]; measured here: PEO4 Z-AUC,0.802
O=C(Nc1ccncc1)C(=O)c1cn(Cc2ccc(Cl)cc2)c2ccccc12,Potency,[1],5.3 nM (active)
same,Potency,[2],4.7 nM (active)
same,Z-AUC,[3],-0.51 (inactive)
same,Z-AUC,[3]; [6],-1.11
same,Z-AUC,[3]; measured here: PEO4 Z-AUC,-0.872
same,Potency,[4]; TFE3-RCC UOK109 viability,469 nM (active)
same,z-score,[4]; [7],-1.08
same,z-score,[4]; [8],-1.43
same,z-score,[4]; [9],-1.01
